# Data reported in PMC7862700, “An all-to-all approach to the identification of sequence-specific readers for epigenetic DNA modifications on cytosine”.
# Tests used:
# Assay in all cases: DAPPL (digital affinity profiling via proximity ligation, sequencing); 10 mM Tris-HCl pH 7.5, 50 mM NaCl, 1 mM DTT, 4% glycerol, room temperature, 30 min; GST-TFs on glutathione beads, 16-mer random dsDNA library, 0.1% formaldehyde crosslink after washing; high values mean tight binding
# Conditions in all cases: protein: recombinant; tags: N-terminal GST; dsDNA, one strand shown
# [1] = molecular target: T1, FLI1 (Homo sapiens, UniProt Q01543 1-452)
# T1 sequence: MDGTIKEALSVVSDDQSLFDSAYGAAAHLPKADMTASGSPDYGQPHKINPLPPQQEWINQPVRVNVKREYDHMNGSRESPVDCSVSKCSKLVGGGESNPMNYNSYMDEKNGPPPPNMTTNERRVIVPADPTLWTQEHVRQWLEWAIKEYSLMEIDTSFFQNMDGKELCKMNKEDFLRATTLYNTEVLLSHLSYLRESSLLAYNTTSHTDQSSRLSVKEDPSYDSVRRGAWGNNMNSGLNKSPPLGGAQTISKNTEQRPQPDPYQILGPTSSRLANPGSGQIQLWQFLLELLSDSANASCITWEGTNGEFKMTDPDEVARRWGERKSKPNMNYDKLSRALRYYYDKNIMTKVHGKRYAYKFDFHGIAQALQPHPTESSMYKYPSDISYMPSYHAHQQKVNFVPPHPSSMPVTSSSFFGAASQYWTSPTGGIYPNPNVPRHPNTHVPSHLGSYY
# Procedure, shortened: (§1)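 Binding signal is defined as a hexamer's read frequency for one factor over its frequency for the tag-only sample. To obtain reads, GST-fused human transcription factors were expressed in yeast, captured on glutathione beads, barcoded with DNA and pooled with that sample. Pools met 200 nmole of a 16-mer random double-stranded DNA library in Tris/NaCl/DTT/glycerol buffer for 30 min at room temperature before washing, 0.1% formaldehyde crosslinking, proximity ligation (BsaI/T4 ligase, 1 h, 37 °C), PCR and Illumina NextSeq500 sequencing.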
# [2] = molecular target: T2, ELK1 (Homo sapiens, UniProt P19419 1-428)
# T2 sequence: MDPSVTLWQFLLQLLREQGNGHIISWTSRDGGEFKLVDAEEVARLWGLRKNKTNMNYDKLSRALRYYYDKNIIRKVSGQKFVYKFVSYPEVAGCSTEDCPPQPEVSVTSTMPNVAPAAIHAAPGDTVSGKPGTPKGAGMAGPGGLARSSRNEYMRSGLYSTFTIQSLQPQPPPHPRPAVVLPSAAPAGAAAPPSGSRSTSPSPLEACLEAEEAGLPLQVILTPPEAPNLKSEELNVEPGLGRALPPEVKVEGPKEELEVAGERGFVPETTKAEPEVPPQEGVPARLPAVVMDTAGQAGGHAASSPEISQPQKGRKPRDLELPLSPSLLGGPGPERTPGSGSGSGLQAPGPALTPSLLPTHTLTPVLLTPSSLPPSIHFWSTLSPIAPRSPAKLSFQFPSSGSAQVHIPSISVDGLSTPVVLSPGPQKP
# Procedure, shortened: as §1
# [3] = molecular target: T3, GABPA (Homo sapiens, UniProt Q06546 1-454)
# T3 sequence: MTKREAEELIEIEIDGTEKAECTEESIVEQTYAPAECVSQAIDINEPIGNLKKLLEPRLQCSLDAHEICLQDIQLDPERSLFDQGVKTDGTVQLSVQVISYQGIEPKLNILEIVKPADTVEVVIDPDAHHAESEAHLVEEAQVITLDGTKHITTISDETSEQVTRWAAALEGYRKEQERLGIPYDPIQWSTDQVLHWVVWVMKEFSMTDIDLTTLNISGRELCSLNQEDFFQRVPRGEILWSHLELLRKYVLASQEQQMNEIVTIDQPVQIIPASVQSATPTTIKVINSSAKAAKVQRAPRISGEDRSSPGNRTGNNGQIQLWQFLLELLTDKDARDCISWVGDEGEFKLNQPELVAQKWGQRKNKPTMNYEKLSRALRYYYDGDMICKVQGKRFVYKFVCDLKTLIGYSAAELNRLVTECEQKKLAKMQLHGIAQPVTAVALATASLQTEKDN
# Procedure, shortened: as §1
# [4] = molecular target: T4, ERG (Homo sapiens, UniProt P11308 1-479)
# T4 sequence: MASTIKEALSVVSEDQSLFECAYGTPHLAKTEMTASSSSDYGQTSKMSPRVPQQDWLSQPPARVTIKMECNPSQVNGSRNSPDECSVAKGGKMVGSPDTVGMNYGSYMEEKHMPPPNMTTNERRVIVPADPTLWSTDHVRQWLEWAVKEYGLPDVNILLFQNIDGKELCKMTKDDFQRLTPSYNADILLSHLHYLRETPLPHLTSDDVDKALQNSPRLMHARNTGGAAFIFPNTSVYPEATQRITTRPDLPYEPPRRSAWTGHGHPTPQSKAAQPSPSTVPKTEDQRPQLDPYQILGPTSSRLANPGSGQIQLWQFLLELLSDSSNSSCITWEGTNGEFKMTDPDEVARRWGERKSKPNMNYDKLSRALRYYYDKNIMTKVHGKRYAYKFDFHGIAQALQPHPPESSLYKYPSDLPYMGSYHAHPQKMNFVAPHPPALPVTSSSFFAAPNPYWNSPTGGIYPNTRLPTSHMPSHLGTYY
# Procedure, shortened: as §1
# [5] = molecular target: ELF1 (Homo sapiens, UniProt P32519 1-619)
# ELF1, sequence (P32519 whole entry): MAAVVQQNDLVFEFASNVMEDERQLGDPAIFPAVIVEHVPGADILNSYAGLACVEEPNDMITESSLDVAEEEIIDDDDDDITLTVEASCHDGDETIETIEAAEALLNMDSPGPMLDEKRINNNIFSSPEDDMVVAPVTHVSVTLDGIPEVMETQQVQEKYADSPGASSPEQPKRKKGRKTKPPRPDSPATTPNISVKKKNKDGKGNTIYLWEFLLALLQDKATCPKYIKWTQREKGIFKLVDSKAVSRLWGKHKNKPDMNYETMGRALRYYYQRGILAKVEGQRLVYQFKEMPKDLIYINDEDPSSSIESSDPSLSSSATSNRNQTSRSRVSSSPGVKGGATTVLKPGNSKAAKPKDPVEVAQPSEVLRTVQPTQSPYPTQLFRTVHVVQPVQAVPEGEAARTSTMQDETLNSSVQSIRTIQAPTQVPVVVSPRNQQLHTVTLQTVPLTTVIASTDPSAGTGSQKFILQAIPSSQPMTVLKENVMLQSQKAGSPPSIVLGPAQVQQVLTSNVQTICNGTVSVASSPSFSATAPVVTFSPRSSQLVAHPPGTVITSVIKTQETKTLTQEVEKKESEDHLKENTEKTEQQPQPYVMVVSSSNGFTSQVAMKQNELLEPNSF
# Procedure, shortened: as §1
# [6] = molecular target: T5, EHF (Homo sapiens, UniProt Q9NZC4 1-300)
# T5 sequence: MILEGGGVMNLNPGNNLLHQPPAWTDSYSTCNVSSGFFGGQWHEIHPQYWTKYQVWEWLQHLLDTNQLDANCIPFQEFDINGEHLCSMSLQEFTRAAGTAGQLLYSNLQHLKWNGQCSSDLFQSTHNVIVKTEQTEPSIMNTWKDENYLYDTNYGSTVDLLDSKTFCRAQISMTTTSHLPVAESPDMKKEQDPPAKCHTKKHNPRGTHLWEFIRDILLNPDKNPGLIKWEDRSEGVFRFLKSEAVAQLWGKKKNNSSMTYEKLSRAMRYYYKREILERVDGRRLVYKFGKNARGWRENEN
# Procedure, shortened: as §1
# [7] = molecular target: SPI1 (Homo sapiens, UniProt P17947 1-270)
# Procedure, shortened: as §1
# [8] = molecular target: SPIB (Homo sapiens, UniProt Q01892 1-262)
# SPIB, sequence (Q01892 whole entry): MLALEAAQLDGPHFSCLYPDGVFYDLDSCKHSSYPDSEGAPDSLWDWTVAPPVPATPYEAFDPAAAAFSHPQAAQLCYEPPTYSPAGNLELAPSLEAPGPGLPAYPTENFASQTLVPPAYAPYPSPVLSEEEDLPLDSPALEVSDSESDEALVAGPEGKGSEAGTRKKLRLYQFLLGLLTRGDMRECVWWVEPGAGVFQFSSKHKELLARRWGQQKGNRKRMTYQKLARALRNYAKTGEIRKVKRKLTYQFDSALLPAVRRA
# Procedure, shortened: as §1
# [9] = molecular target: T6, ELK3 (Homo sapiens, UniProt P41970 1-407)
# T6 sequence: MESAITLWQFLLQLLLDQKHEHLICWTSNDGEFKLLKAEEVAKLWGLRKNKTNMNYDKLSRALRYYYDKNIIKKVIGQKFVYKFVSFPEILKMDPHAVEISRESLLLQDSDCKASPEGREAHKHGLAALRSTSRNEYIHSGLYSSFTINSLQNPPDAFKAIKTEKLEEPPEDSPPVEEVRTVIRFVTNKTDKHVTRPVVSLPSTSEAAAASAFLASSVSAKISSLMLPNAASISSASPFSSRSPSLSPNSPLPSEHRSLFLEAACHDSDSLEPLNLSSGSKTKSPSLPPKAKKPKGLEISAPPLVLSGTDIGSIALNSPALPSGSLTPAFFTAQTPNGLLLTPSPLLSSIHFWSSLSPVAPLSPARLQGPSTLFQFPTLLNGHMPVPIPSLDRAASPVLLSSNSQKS
# Procedure, shortened: as §1
# [10] = molecular target: T7, FEV (Homo sapiens, UniProt Q99581 1-238)
# T7 sequence: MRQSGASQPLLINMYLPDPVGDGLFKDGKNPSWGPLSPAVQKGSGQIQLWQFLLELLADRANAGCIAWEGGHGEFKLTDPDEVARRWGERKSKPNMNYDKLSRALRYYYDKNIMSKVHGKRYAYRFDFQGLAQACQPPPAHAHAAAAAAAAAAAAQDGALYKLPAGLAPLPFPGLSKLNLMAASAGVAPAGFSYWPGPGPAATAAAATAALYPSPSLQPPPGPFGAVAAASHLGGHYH
# Procedure, shortened: as §1
# [11] = molecular target: ETV5 (Homo sapiens, UniProt P41161 1-510)
# ETV5, sequence (P41161 whole entry): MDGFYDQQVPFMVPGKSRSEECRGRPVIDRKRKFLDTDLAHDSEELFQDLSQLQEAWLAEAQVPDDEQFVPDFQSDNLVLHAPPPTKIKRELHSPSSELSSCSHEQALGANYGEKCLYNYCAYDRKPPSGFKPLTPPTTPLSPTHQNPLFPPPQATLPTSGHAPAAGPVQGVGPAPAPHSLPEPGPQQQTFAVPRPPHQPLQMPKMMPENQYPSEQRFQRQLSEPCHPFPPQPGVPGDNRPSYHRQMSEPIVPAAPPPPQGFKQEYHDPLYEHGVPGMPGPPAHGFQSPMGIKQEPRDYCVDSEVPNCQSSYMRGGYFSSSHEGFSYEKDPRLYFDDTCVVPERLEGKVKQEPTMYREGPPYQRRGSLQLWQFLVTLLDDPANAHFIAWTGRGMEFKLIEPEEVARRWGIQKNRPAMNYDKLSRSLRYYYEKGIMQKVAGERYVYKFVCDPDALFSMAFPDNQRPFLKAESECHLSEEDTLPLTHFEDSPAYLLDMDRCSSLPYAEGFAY
# Procedure, shortened: as §1
# [12] = molecular target: ELF4 (Homo sapiens, UniProt Q99607 1-663)
# ELF4, sequence (Q99607 whole entry): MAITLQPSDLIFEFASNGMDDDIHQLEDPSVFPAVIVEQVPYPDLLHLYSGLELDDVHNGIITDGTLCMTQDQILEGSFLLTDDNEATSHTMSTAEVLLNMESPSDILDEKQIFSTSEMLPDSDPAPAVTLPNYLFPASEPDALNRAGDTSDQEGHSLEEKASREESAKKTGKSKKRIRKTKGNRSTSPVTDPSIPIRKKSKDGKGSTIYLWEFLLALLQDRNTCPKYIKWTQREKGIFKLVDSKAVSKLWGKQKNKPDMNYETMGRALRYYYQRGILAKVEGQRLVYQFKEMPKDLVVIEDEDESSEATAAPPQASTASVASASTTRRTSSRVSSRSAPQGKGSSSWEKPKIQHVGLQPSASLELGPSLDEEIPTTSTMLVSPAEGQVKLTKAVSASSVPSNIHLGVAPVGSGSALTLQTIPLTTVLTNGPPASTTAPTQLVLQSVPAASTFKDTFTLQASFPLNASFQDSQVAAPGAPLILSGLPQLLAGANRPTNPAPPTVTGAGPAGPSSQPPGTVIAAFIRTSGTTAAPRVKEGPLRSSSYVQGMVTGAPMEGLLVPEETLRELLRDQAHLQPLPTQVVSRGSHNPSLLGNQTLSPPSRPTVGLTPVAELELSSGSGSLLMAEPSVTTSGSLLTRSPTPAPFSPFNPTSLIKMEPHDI
# Procedure, shortened: as §1
# [13] = molecular target: ETV1 (Homo sapiens, UniProt P50549 1-477)
# ETV1, sequence (P50549 whole entry): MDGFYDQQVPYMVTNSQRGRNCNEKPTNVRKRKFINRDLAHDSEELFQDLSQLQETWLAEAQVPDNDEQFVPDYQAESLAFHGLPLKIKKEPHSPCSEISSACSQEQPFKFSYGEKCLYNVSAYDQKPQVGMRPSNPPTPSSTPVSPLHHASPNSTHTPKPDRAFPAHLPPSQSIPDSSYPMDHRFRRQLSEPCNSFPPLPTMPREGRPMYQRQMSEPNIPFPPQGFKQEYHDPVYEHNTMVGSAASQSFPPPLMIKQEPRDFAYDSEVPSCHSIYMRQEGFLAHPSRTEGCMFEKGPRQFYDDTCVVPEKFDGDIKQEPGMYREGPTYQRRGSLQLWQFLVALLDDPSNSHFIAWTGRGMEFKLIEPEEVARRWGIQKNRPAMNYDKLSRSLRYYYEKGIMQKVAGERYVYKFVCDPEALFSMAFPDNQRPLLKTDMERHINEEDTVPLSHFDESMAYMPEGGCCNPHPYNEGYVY
# Procedure, shortened: as §1
# [14] = molecular target: T8, ERF (Homo sapiens, UniProt P50548 1-548)
# T8 sequence: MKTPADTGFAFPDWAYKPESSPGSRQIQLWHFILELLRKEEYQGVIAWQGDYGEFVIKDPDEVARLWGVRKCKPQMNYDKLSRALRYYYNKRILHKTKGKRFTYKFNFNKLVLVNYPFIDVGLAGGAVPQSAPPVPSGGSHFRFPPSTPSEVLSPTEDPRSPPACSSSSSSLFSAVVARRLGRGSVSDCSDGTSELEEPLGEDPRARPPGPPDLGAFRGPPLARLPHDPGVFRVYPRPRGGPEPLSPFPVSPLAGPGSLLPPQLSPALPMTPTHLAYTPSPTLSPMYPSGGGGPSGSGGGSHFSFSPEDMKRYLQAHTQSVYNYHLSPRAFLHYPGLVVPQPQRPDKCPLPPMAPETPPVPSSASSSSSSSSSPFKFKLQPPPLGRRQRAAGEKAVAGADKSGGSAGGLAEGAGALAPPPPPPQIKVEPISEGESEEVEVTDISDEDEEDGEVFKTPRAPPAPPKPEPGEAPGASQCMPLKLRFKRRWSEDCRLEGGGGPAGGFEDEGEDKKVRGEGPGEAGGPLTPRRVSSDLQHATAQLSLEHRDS
# Procedure, shortened: as §1
# [15] = molecular target: T9, ETV3L (Homo sapiens, UniProt Q6ZN32 1-361)
# T9 sequence: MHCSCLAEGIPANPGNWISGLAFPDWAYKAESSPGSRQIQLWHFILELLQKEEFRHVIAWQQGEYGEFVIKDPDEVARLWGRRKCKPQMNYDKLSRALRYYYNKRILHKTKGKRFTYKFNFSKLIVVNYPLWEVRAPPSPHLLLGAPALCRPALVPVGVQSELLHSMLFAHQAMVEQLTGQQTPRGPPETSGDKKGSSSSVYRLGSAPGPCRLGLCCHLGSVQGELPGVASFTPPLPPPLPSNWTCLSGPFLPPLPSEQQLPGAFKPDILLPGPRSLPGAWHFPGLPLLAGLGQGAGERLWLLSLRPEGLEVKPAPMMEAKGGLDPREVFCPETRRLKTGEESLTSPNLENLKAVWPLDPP
# Procedure, shortened: as §1
# [16] = molecular target: T10, ETS2 (Homo sapiens, UniProt P15036 1-469)
# T10 sequence: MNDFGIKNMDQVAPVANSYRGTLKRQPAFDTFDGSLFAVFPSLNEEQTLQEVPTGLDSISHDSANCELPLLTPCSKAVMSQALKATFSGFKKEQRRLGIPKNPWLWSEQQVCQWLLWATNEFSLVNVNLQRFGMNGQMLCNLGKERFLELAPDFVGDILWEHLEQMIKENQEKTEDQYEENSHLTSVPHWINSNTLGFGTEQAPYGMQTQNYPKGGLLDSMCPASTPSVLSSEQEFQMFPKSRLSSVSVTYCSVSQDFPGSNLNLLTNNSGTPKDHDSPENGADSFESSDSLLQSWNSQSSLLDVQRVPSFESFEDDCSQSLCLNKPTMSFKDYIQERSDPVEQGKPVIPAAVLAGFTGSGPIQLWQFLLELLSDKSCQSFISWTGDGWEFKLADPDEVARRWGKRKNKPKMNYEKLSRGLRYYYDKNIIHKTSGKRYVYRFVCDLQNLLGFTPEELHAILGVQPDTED
# Procedure, shortened: as §1
# [17] = molecular target: T11, SPDEF (Homo sapiens, UniProt O95238 1-335)
# T11 sequence: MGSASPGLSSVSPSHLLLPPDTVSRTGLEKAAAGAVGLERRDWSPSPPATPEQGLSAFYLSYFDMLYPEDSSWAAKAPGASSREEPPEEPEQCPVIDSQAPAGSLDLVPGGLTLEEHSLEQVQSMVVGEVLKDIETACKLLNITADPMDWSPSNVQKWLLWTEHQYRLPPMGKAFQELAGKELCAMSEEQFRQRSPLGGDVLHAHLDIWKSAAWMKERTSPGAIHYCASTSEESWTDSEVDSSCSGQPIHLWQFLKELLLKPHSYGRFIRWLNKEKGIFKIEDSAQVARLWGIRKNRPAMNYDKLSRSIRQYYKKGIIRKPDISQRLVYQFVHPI
# Procedure, shortened: as §1
# [18] = molecular target: T12, ETV3 (Homo sapiens, UniProt P41162-2 1-143)
# T12 sequence: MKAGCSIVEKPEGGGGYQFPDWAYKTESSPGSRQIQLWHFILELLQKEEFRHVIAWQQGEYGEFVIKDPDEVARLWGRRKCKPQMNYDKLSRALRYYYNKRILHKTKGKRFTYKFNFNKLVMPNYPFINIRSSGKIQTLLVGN
# Procedure, shortened: as §1
# [19] = molecular target: ETV6 (Homo sapiens, UniProt P41212 1-452)
# ETV6, sequence (P41212 whole entry): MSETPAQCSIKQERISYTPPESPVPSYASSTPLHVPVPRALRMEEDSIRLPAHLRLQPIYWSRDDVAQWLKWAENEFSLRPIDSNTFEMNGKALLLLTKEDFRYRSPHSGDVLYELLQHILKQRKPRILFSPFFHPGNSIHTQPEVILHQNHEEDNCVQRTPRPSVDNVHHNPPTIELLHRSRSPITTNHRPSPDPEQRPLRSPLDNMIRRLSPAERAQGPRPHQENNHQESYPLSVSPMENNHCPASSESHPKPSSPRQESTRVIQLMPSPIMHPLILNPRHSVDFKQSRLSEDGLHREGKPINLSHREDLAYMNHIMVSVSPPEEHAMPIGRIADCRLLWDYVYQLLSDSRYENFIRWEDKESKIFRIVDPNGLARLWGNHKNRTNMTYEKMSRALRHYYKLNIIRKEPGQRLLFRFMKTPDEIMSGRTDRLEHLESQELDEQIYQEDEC
# Procedure, shortened: as §1
sequence,measurement,setting,value
CATTGT,binding signal,[1],"1.2 fold enrichment (6-mer frequency, TF over GST control)"
same,binding signal,[2],"1.14 fold enrichment (6-mer frequency, TF over GST control)"
same,binding signal,[3],"1.19 fold enrichment (6-mer frequency, TF over GST control)"
same,binding signal,[4],"1.12 fold enrichment (6-mer frequency, TF over GST control)"
same,binding signal,[5],"1.1 fold enrichment (6-mer frequency, TF over GST control)"
same,binding signal,[6],"1.14 fold enrichment (6-mer frequency, TF over GST control)"
same,binding signal,[7],"1.04 fold enrichment (6-mer frequency, TF over GST control)"
same,binding signal,[8],"1.04 fold enrichment (6-mer frequency, TF over GST control)"
same,binding signal,[9],"1.08 fold enrichment (6-mer frequency, TF over GST control)"
same,binding signal,[10],"1.09 fold enrichment (6-mer frequency, TF over GST control)"
same,binding signal,[11],"1.19 fold enrichment (6-mer frequency, TF over GST control)"
same,binding signal,[12],"1.14 fold enrichment (6-mer frequency, TF over GST control)"
same,binding signal,[13],"1.14 fold enrichment (6-mer frequency, TF over GST control)"
same,binding signal,[14],"1.12 fold enrichment (6-mer frequency, TF over GST control)"
same,binding signal,[15],"1.19 fold enrichment (6-mer frequency, TF over GST control)"
same,binding signal,[16],"1.07 fold enrichment (6-mer frequency, TF over GST control)"
same,binding signal,[17],"1.11 fold enrichment (6-mer frequency, TF over GST control)"
same,binding signal,[18],"1.16 fold enrichment (6-mer frequency, TF over GST control)"
same,binding signal,[19],"1.15 fold enrichment (6-mer frequency, TF over GST control)"
